Assay outcomes deposited in PubChem by National Center for Advancing Translational Sciences (NCATS).
The list is not random: actives were taken first. Their share in the collection is about 8%.
RORg inh – blocks mouse ROR gamma transcriptional activity; Drosophila S2 Gal4-RORgamma UAS-luciferase reporter, 20 h; Potency, µM (series often up to 53.6 µM), inactives show top-dose activity change, negative = inhibition, most hits filed as inhibitors; hit rate 5.4% among 310,000; AID 2551; also: potency is read from the fitted curve at half-maximal effect; nearly all actives have a fitted effect of over 60% in size
Target sequence (P51450 whole entry, looked up, the tested form may be a part): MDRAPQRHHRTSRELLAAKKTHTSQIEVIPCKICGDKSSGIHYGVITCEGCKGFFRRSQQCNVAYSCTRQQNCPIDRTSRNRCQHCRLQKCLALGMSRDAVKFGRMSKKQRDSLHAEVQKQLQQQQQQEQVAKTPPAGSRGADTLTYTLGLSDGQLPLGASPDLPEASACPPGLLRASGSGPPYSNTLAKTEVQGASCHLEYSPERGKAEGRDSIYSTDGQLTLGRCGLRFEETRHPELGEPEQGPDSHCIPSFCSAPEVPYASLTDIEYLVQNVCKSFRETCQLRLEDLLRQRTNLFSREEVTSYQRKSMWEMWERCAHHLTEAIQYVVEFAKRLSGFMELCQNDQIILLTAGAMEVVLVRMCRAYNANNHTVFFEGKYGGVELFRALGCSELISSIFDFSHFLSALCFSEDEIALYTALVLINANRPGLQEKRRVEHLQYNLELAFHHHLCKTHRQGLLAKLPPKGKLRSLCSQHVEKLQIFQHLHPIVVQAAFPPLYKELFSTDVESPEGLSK
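Stably transfected Drosophila Schneider cells are the test system, with ROR gamma fused to Gal4 and luciferase under UAS control; luminescence is read after 20 hr of 700 uM copper sulfate induction at ambient temperature.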
ELG1 repair inh – inhibitors of ELG1-dependent DNA repair in HEK293T cells; HEK293T ELG1-luciferase reporter, luminescence, 16 h; DNA damage induced by 5-fluorouridine; Potency, µM (titrated, usually from 46.1 µM), inactives show top-dose activity change, negative = inhibition, actives largely listed as inhibitors; hit rate 2.3% among 330,000; AID 504467; also: potency is read from the fitted curve at half-maximal effect; nearly all actives have a fitted effect of over 55% in size
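Overnight (16 hr) co-exposure of 2,000 cells/well to 5-fluorouridine and compound at 37 °C preceded detection. Luciferase was quantified via ONE-Glo luminescence; loss of signal denotes inhibition.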
VP16 counter – Gal4-VP16 reporter inhibition counter-screen. Drosophila S2 Gal4-VP16 UAS-luciferase, luminescence, 20 h. Potency, µM (titrated, usually from 53.6 µM), for inactives: top-dose activity, negative = inhibition, hits mostly inhibitors. hit rate 3.5% among 310,000. AID 2546;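 also: Gal4-VP16 expression switched on by copper sulfate through the metallothionein promoter; potency is read from the fitted curve at half-maximal effect; nearly all actives have a fitted effect of over 50% in size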
TSHR antag – antagonists of human thyroid stimulating hormone receptor. P16473. TSHR-expressing cells, TSH-stimulated cAMP HTRF, 2 h; stronger effect = lower value. activity change, negative = inhibition, % at 11.5 µM. hit rate 0.2% among 330,000;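 active = activity change below a set negative limit, meaning inhibition stronger than a set level, cut at about -70% in these data; inconclusive = activity change between two set negative limits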
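Cell-based HTRF cAMP assay; TSHR cells + compound, TSH EC80 (4nM final), 2 h, 37 deg C. Lysis with anti-cAMP cryptate and cAMP-d2, 30 min RT, read 665/620 nm.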
Coupling enz – counter-screen for Giardia aldolase inhibitors: coupling enzyme system. coupling enzyme system counterscreen, AmpLite Red fluorescence. activity change, negative = inhibition, % at 58.2 µM, hits read low. hit rate 0.67% among 290,000. AID 2472; in the data active = activity change below about -30%
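Counterscreen lacking aldolase: glyceraldehyde-3-phosphate coupling-enzyme reagent preincubated 10 min at RT with compound (at 57.5 uM final), then substrate/coupling system with AmpLite Red added; fluorescence read at 525/598 nm after 20 min RT.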
The depositor's hits bear a star; ? = inconclusive; . = no result shown; ! = not confirmed by another sample; [ ] = another dose, or the depositor's remark. Unless noted, calls follow the shape of the dose curve; as a rule, active = well fitted curve in the direction sought with a large enough effect; inconclusive = small, poorly fitted or top-dose-only effect, or another doubt; inactive = no such curve, though single readings can be large; an effect the other way counts as inactive or inconclusive. % is scaled to controls: 0 for no effect and ±100 for the full control effect.

SMILES	RORg inh	ELG1 repair inh	VP16 counter	TSHR antag	Coupling enz
CCOC(=O)C1=C(COC(=O)CNC(=O)c2ccc(Cl)cc2Cl)NC(=O)NC1C (stereo unspecified)	.	2%	.	-10	.
CCN1CCN(c2nc3ccccc3nc2C(C#N)C(=O)OCc2ccccc2)CC1 (stereo unspecified)	5%	18µM*	-4%	-1	-6
O=[N+]([O-])c1ccc(/C=C2\CCC(C3=CCCC3)=C2N2CCOCC2)cc1	?	?	4µM*	-3	4
CCN(CC)S(=O)(=O)c1ccc(O)c(NS(=O)(=O)c2ccccc2F)c1	10µM*	8%	-29%	7	7
CCN(CC)CCNC(=S)Nc1ccc(Cl)cc1	-29%	11%	-2%	18	0
C=C[C@@H]1c2c(F)cccc2N(S(=O)(=O)c2ccc(C)cc2)[C@H](c2ccc(C(=O)OC)cc2)C1(C#N)C#N	.	9%	.	-34	.
c1ccc(-c2cc(-c3nc4ccccc4[nH]3)c3ccccc3n2)cc1	-16%	21µM*	-2%	-14	-4
COc1ccc(N2C(=O)CSC2c2cccc(F)c2)cc1 (stereo unspecified)	9%	-22%	-5%	5	1
C=CCN1CN(Cc2ccco2)CNC1=S	13µM*	12%	?	2	1
O=C(c1cnn(C(=O)COc2ccc(Cl)cc2)c1)c1ccccc1O	?	?	-4%	9	-11
CC[C@@H](C(=O)[C@@H](C)[C@@H](O)[C@H](C)CCc1ccc(C)c(O)c1C(=O)O)C1O[C@](CC)(C2CC[C@](O)(CC)[C@H](C)O2)C[C@@H]1C (stereo partly specified)	?	.	?	.	3
Cc1sc2ncn3ncnc3c2c1C	0%	9.2µM*	-3%	6	0
CNC(=S)NNC(=O)CCn1nc(C)c(Br)c1C	0.63µM*	.	4µM*	.	0
Oc1ccc(-c2cn3ccccc3n2)cc1	-36%	?	?	-7	0
COC(=O)CCCC1=CC2=CC(=O)C(C)(OC(=O)c3cccs3)C(=O)C2=CN1C1CC1 (stereo unspecified)	18%	3%	4%	-1	-40*!
Cc1[nH]c2c(C)cccc2c1CCNC(=O)c1ccc2c(c1[N+](=O)[O-])C(=O)c1ccccc1C2=O	6.3µM*	?	?	-15	-31*
CCOc1ccc2c(c1)c(N=NC(N)=S)c(O)n2C	?	-8%	7.1µM*	-12	0
Cn1c(SCC(=O)NNC(=S)Nc2ccccc2)nnc1-c1ccccc1	0.89µM*	?	1.4µM*	-10	-3
C/C(=N\NC(=S)Nc1ccc(C(C)C)cc1)c1ccc2c(c1)OCO2	6.3µM*	-3%	?	-1	-1
C/C(=N\Nc1nc(C)cc(-c2ccccc2)n1)c1ccc(O)cc1	?	?	?	-1	-1
COC(=O)[C@@]1(C)[C@H]2C(=O)N(C)C(=O)[C@H]2[C@H]2CN=C(SCc3ccc(C#N)cc3)N21	.	27%	.	6	.
CC(=O)c1ccc(NC(=S)NC(=O)Cc2ccc(Cl)cc2)cc1	?	17%	-9%	-13	1
Cn1cc(CCC(=O)NCCCc2ccccc2)c2ccccc21	31%	-9%	11%	2	-2
Cc1ccc(Cl)cc1N1CCN(S(=O)(=O)c2c(C)[nH]c(C)c2C(=O)N2CCCCC2)CC1	10%	?	1%	-19	1
S=c1[nH]ccn1-c1cccc(Cl)c1Cl	7.9µM*	4%	?	-1	2
SMILES	RORg inh	ELG1 repair inh	VP16 counter	TSHR antag	Coupling enz
COc1ccc(N=c2oc3cc(O)ccc3cc2C(=O)NCC2CCCO2)cc1 (stereo unspecified)	-40%	?	?	-10	2
O=C1C[C@@H](O)[C@@H](O)[C@H]2[C@@H]3C(=O)N(C[C@@H]4CCCO4)C(=O)[C@@H]3CC[C@H]12	14%[10 µM]	.	-10%[10 µM]	.	0
Cc1ccccc1N(C(=O)c1snc(C(N)=O)c1N)C(C(=O)NCc1ccccc1)c1ccc(O)cc1 (stereo unspecified)	23%	?	-3%	-15	-1
CCN1C(=O)N[C@@H](c2cccs2)C(C(=O)OC)=C1C	.	.	.	.	0
CCc1cc(C(=O)Nc2ncccc2O)sc1C	7.9µM*	?	10µM*	-13	-3
CCOC(=O)C1=C(C)NC(C)=C(C(=O)OCC)C1c1c(F)c(F)c(F)c(F)c1F	.	.	.	-16	.
COc1ccc(NC(=S)N(CCCN2CCN(C)CC2)Cc2cccs2)cc1	-11%	0%	1%	10	0
